Structures are written as SMILES. Whole data set: some 110,000 compounds, median “z-score” near -0.1, cut for the highest 2% near 2. The list comes from a sample in which the highest values are over-represented; it also holds similar structures and randomly drawn compounds. Active and inactive are the calls of the source.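 The calls were made as follows: active = z-score in the third read window above 3 or below -3; inactive = the rest.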

Chain of Metabotropic glutamate receptor 8 (Rattus norvegicus) (P70579 whole entry, looked up): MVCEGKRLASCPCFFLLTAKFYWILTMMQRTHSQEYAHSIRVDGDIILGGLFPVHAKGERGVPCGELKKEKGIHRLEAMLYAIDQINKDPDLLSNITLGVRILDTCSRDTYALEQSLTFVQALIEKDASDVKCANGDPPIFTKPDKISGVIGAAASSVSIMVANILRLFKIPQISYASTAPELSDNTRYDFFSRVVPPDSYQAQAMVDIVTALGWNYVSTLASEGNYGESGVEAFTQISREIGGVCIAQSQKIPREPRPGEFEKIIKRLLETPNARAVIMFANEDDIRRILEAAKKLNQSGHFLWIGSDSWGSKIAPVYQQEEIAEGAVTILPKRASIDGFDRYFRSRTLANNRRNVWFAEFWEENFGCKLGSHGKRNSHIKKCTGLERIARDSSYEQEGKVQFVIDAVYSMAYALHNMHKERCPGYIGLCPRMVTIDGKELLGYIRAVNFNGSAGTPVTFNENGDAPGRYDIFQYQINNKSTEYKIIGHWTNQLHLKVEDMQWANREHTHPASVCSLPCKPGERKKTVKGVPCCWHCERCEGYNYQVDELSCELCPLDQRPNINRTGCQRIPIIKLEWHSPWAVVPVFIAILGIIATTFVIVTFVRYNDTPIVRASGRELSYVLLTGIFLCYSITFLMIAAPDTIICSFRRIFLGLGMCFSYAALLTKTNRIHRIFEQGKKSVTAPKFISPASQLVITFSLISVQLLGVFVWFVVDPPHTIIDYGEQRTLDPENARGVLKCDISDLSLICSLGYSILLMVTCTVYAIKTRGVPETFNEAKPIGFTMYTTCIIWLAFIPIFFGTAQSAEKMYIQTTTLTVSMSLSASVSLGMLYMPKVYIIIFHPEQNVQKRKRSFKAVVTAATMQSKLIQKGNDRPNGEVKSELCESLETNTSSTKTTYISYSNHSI

The assay has as its target Metabotropic glutamate receptor 8 (Rattus norvegicus) (UniProt P70579). Kind of assay: mGluR8 Gi/Go-coupled signaling modulation – cell-based, rat, thallium flux, HTS, primary screen (AID 488969). The following applies: HEK293 rat mGluR8, GIRK (G protein-gated inwardly rectifying potassium channel) thallium flux, FluoZin2; at 10 µM; stronger effect = higher value; submaximal glutamate (EC20) added with thallium.
As for `COc1ccc2nc(NC3=NC(C(=O)Nc4ccc(C)cc4)CC(=O)N3)nc(C)c2c1` (configuration not stated), the z-score came to -0.114.
With `Cn1c(-c2sc3ccccc3c2Cl)n[nH]c1=S` the figure was 13.3 (active); with `O=C(NC(=S)NCCN1CCOCC1)c1ccc(F)cc1`, -0.084.
Regarding `O=C1N=C(N2CCOCC2)S/C1=C\c1ccc(-c2ccccc2Cl)o1`, the z-score stood at -0.0639.
Regarding `COc1cccc(C(=O)OCc2ccccc2C#N)c1O`, the z-score was -0.163.
As for `CC(C)CCn1c(CN2CCN(Cc3ccccc3)CC2)nc2c1c(=O)n(C)c(=O)n2C`, the z-score is 0.709.
For `COc1cc(OC)cc(C(=O)NCc2nc(-c3ccccc3)no2)c1`, the z-score amounted to -0.942.
Then `Clc1ccc(-c2nnc(NC3=NCCCCC3)o2)cc1`, with 0.0658; and `COC(=O)c1ccccc1NC(=S)N(Cc1ccc2c(c1)OCO2)Cc1cc2ccc(C)cc2[nH]c1=O`, with 0.26.
`CCOC(=O)c1ccc(NC(=O)c2ccc(NC(=O)c3ccccc3)cc2)cc1` came in with a z-score of -0.341.
With `O=[N+]([O-])c1cccc(/C=C/c2nc(C=Nc3ccc4ccccc4c3)c(O)o2)c1` the figure was -0.0456; with `COc1ccc(C(=O)CSc2ccc(-c3ccco3)nn2)cc1`, 0.654; with `C=CCn1c(=S)[nH]c2nc3c(cc2c1=O)CCCC3`, 4.15 (active).
Then `CCSc1nnc(NC(=O)[C@@H](NC(=O)c2ccccc2)C(C)C)s1`, with -0.168.
Then `COCCNC(=O)CN(C(=O)CCC(=O)Nc1cc(C)on1)c1cccc(C)c1C`, with -0.171.
Take `CCCCn1c(S(=O)(=O)O)nc2ccccc21`: the z-score was -0.0451.
For `Cc1cc(NC(=O)c2c(F)cccc2Cl)n(-c2nc3ccccc3[nH]2)n1`, the z-score was 3.06 (active).
Then `S=C(Nc1ccccc1)c1nc2ccccc2s1`, with 2.64; and `CC(C)CNC(=S)NNC(=O)c1csc2c1CCC(C)C2` (configuration not stated), with -1.59; and `CCOC(=O)C1=C(c2ccccc2)OC(N)=C(C#N)C1c1cccs1` (configuration not stated), with 0.288.
In turn, `CCc1ccc2nc(NC(=O)CSCc3c(C)noc3C)sc2c1` had a z-score of -0.0333.
Then `CCOc1ccc2nc(SCC(=O)c3ccccc3)sc2c1`, with 0.303; and `COc1ccc(NC(=O)/C(Cl)=C(/Cl)S(=O)(=O)Cc2ccc(C)cc2)cn1`, with -0.418; and `COc1cc(OC)cc(-c2nnc(SCC(=O)N3CCCC3)o2)c1`, with -0.103.
`OCCN(Cc1ccccc1)Cc1ccc(C(F)(F)F)cc1` showed a z-score of -0.0102.
Take `CCCCCCCn1ccc(=N)cc1`: the z-score is -0.268.
With `CC(C)Oc1cccc(C(=O)NC(=S)N2CCN(c3ccc(C(F)(F)F)cc3[N+](=O)[O-])CC2)c1` the figure was 6.72 (active); with `COc1ccc(CCNC(=O)C2CCCN(S(=O)(=O)c3cnc[nH]3)C2)cc1OC` (configuration not stated), -0.0112; with `COc1ccc(-c2ccc(/C=C3/C(=N)N4C=CSC4=NC3=O)o2)c([N+](=O)[O-])c1`, 0.455.
`Cc1cc([N+](=O)[O-])ccc1NC(=S)NC(=O)Cc1ccccc1`: the z-score was 6.82 (active).
In turn, `CCc1ccc(NC(=O)CCn2ccnc2C)cc1` displayed a z-score of 0.306.
Consider `Cc1cc(C(=O)NC(=S)Nc2ccccc2N2CCCC2)ccc1[N+](=O)[O-]`, for which the z-score is 0.156.
With `COc1ccc2cc(Br)ccc2c1CC(=O)NC(C)(C)C` the figure was -0.349; with `CC(C)CNC(C(=O)Nc1ccc([N+](=O)[O-])cc1Br)c1ccccc1` (configuration not stated), -0.337; with `CCCCCCOC(=O)C(C#N)c1nc2ccccc2nc1N1CCN(CC)CC1` (configuration not stated), 0.709.
In the case of `O=C(CCCCCN1C(=O)c2ccccc2C1=O)Nc1ccc(F)cc1`, the z-score is -0.0499.
With `Cc1ccc(N(C(=O)CS(=O)CC(=O)Nc2ccc(F)cc2)C(C(=O)NC2CCCCC2)c2ccco2)cc1` (configuration not stated), the z-score was -0.219.
Consider `O=C(c1cc(-c2ccc(Cl)cc2Cl)on1)N1CCN(C(=O)c2ccco2)CC1`, for which the z-score was 0.486.
With `O=C(NC1CCc2ccccc21)C1CCN(S(=O)(=O)c2ccc(Cl)cc2)CC1` (configuration not stated) the figure was 2.31; with `O=C(COC(=O)c1cnccn1)c1ccc2ccccc2c1`, 0.118; with `CC(C)C(=O)Nc1nc2c(ncn2C2CC(O)C(CO)O2)c(=O)[nH]1` (configuration not stated), -0.334.
Regarding `Cc1cc(-c2n[nH]c(=S)n2/N=C/c2cccs2)n[nH]1`, the z-score is -0.233.
With `COc1ccccc1C(=O)NCCn1cc(SCC(=O)Nc2cc(C)on2)c2ccccc21` the figure was -0.181; with `O=C(NNS(=O)(=O)c1ccccc1F)c1cccc(S(=O)(=O)N2CCOCC2)c1`, 10.4 (active).
In the case of `COc1cc(C2N(c3ccc(F)cc3)C(=O)C3CCCN32)cc(OC)c1OC` (configuration not stated), the z-score was 0.416.
With `COCCN1C(=O)C(=O)/C(=C(/O)c2ccc(S(=O)(=O)N3CCOCC3)cc2)C1c1ccc(C(C)C)cc1` (configuration not stated) the figure was 0.0253; with `CC(C)CCn1c(C(C)O)nc2ccccc21` (configuration not stated), -0.257; with `O=c1cc(CN2CCOCC2)nc(C2CC2)[nH]1`, 5.57 (active).
With `COc1ccc(C2c3c(ncn(Cc4ccco4)c3=N)Oc3ccc4ccccc4c32)cc1` (configuration not stated) the figure was -0.169; with `Cn1ccnc1SCC(=O)c1cc2ccccc2o1`, 0.608; with `COc1ccc(/C=N/OCC(=O)N(Cc2ccc(OC)cc2)c2ccccc2C(=O)O)cc1`, -0.615.
With `Cc1cccc2sc(NC(=O)C3CCN(S(=O)(=O)c4cc([N+](=O)[O-])ccc4Cl)CC3)nc12` the figure was 0.0365; with `O=[N+]([O-])c1ccc(N2CCN(S(=O)(=O)c3ccccc3[N+](=O)[O-])CC2)cc1N1CCc2ccccc2C1`, -0.00158.
Consider `Cc1ccsc1/C=N/n1c(-c2ccco2)n[nH]c1=S`, for which the z-score is 0.377.
Consider `Cc1ccc(C(=O)C2C(c3cccs3)NC(=O)NC2(O)C(F)(F)F)cc1` (configuration not stated), for which the z-score came out at 2.58.
With `N/C(=N\c1nc2ccccc2o1)NC(=O)c1ccccc1` the figure was -0.339; with `CC(C)(C)c1ccc(S(=O)(=O)NC(Cc2ccccc2)C(=O)O)cc1` (configuration not stated), 0.161; with `COc1ccc(NC(=O)C(NC(=O)CC2NC(=O)NC2=O)c2ccccc2)cc1` (configuration not stated), 0.0457.
Regarding `COCCN(CCOC)C(=O)CC(=O)N(CCOC)CCOC`, the z-score is 0.0459.
`CCc1ccc2c(c1)/C(=C/C(=O)c1cccs1)C(=O)N2` gave a z-score of -0.314.
With `COC(=O)c1ccc(Cl)c(NC(=O)CN(c2ccc3c(c2)OCO3)S(C)(=O)=O)c1` the figure was 0.625; with `ClCc1nnc(-c2ccccc2)o1`, -0.143.
Then `Cc1ccccc1C(=O)NC(=S)Nc1sc2c(c1C#N)CCCC2`, with 5.02 (active).
Then `CCC(=O)Nc1nnc(SCCOC)s1`, with 0.214.
In turn, `CC1=CC(C)(C)n2c(O)c(N=NC(N)=S)c3c(C)ccc1c32` came in with a z-score of 1.1.
`COc1ccc2cc3cc(C(=O)Nc4cc(OC)c(OC)c(OC)c4)oc3nc2c1` displayed a z-score of -0.255.
Compound `CC(C)NC(=O)CSCc1c(Cl)cccc1Cl` gave a z-score of -0.342.
With `CN(C)c1cccc(C(=O)OCC(=O)NCC2CCCO2)c1` (configuration not stated) the figure was -0.266.
With `Cc1cccc(C)c1Oc1nc(-c2ccccc2)ncc1S(=O)(=O)c1ccccc1` the figure was -0.0101; with `Cc1ccccc1-c1nc(CN2CCC(C(=O)NCCC3=CCCCC3)CC2)c(C)o1`, 1.63; with `Cc1ccc2c(Cl)cc(Cl)c(OCC(=O)NC(=O)NCc3ccco3)c2n1`, -0.127.
With `COC(=O)c1sccc1-c1ccc(/C=N/OCc2c(Cl)cccc2Cl)o1` the figure was -0.187.
In turn, `COc1cc(OC)c(C2C(C(=O)N3CCOCC3)=C(C)NC3=C2C(=O)CC(C)(C)C3)cc1OC` (configuration not stated) had a z-score of -0.103.
Regarding `c1cc2c3c(cccc3c1)NC1(CCCCC1)N2`, the z-score is -0.436.
Regarding `Cc1cccc(NC(=S)NC(=O)CCc2ccccc2)c1C`, the z-score came out at 0.747.
With `CCOC(=O)C1CCN(C(=O)c2cccc(Cl)c2)CC1` the figure was 0.0552.
With `COC(=O)c1ccc(CSc2ccc3nnc(-c4cccc(F)c4)n3n2)o1` the figure was -0.901.
`CN(C)CCNc1oc(COc2ccc(Cl)cc2)nc1C#N` had a z-score of 1.5.
As for `CCn1c(O)c(N=NC(=O)CNC(=O)c2ccco2)c2ccccc21`, the z-score is -0.152.
`Cc1ccc(-c2ccc(C(=O)O)[nH]2)cc1` displayed a z-score of 2.4.
Consider `CCN(CC)C(=O)CSc1ncnc2sc(-c3ccccc3)cc12`, for which the z-score was 7.95 (active).
Then `CC(C)NC(=O)c1cc2cc(Br)ccc2oc1=O`, with -0.497; and `O=C1CN=C(Nc2ccc(Cl)cc2)N1c1ccccc1`, with -0.0445.
On to `COc1ccc(NC2=CC(c3ccc(OC)c(OC)c3)N(c3ccc(OC)cc3)C2=O)cc1` (configuration not stated), for which the z-score was -0.044.
The compound `O=C(O)c1cc(=O)c2cc(Cl)ccc2o1` returned a z-score of -0.147.
`CCn1c2ccccc2c2cc(NC(=O)CC(C)=O)ccc21` had a z-score of -0.32.
Then `COc1ccc(CCC(C)NCC2CCCCC2)cc1` (configuration not stated), with 0.819.
The compound `CC(C)(C)SCCNC(=O)c1ccc(NS(C)(=O)=O)cc1` yielded a z-score of -0.0865.
With `CC1Cc2ccccc2N1C(=O)CCNS(=O)(=O)c1ccc2c(c1)CCC(=O)N2` (configuration not stated) the figure was -0.0721; with `Cc1ccc(C(=O)NC(=S)Nc2ccccc2C(F)(F)F)cc1`, 6.32 (active).
Then `COc1ccc2c(c1OC)C(=O)N1N=C(c3ccc(Br)cc3)CC21` (configuration not stated), with -1.04; and `NC(=O)c1ccc(F)cc1`, with 0.635; and `CCC(=O)Nc1ccc(N2CCCCC2)cc1`, with -0.169.
The compound `O=C(Nc1ccccc1)c1cccc(C(F)(F)F)c1` returned a z-score of -0.053.
Turning to `Cc1cc(Cl)ccc1OCC(=O)NC1CCCC1`, the z-score came to 0.0341.
With `CC(=O)Nc1cccc(Oc2cc(C#N)c(C#N)cc2N2CCCCCC2)c1` the figure was 2.07; with `CCOC(=O)c1c(C)c(C(=O)Nc2cc(OC)ccc2OC)c(C)n1CC`, -0.853; with `Cc1sc2nc(CN3CCCC3)nc(N3CCN(S(=O)(=O)c4cccs4)CC3)c2c1C`, 4.12 (active).
In turn, `CC(C)N(CCn1c(=S)[nH]c2ccccc2c1=O)C(C)C` gave a z-score of 2.64.
Consider `CCCCCCc1cc2cc(C(=O)NC)c(=N)oc2cc1O`, for which the z-score was 11.6 (active).
`Cc1ccc2nsnc2c1NC(=O)c1ccc2c(c1)OCCO2` registered a z-score of -0.679.
Then `O=S(=O)(NCCc1csc(-c2cccnc2)n1)c1ccc(Cl)s1`, with 2.22.
Then `CCC(=O)c1ccc(N2CCCC2)c(F)c1`, with 0.0378; and `O=C(NC1CS(=O)(=O)CC1NCc1ccccc1)c1ccccc1` (configuration not stated), with 0.00939.
`CCCCCCCC(=O)NNC(=O)c1ccc([N+](=O)[O-])cc1` returned a z-score of -0.209.
In turn, `Cc1noc(NS(=O)(=O)c2ccc(NC(=O)CS(=O)(=O)c3ccccc3)cc2)c1C` registered a z-score of 0.155.
Consider `COc1ccc(CN(CCC#N)C(=S)NC(=O)c2ccccc2)cc1`, for which the z-score is 4.49 (active).
Then `N#CC(C#N)=C1C=C2C=C(N3CCCCC3)CCC2CC1` (configuration not stated), with 10.9 (active); and `CCOc1ccc(N2C(=O)c3ccccc3C2=O)cc1`, with -1.29.
Then `Cc1nn(C)cc1CNC(=O)Nc1cccc(Cl)c1`, with 0.0377.
As to `COc1ccc(Nc2nc(C)cc(C)c2C#N)cc1OC`, the z-score was 6.74 (active).
Compound `CN(C)CCCNc1oc(-c2cccc(Cl)c2)nc1C#N` yielded a z-score of -0.825.

For the origin of these results see PubChem BioAssay AID488969 (Vanderbilt High Throughput Screening Facility, 2010).
